MPTP inh = blocks calcium-induced mitochondrial swelling | isolated mouse mitochondria, Ca2+ swelling absorbance, 30 min | inhibition, % at 10 µM | AID 602449 | 360,000 tested, 1.4% active;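 active means inhibition of 50% or more, scaled per plate between neutral and stimulator controls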
rCAG binder = r(CAG) repeat RNA binding. TO-PRO-1 dye displacement fluorescence. inhibition, % at 3 µM. 370,000 tested, 1.3% active;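 active means inhibition above the plate cutoff, the mean of all test compounds on that plate plus 3 SD, cut at about 35% in these data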;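 further: higher means more dye released from RNA so lower well fluorescence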
GRIN3A LBD mod = modulators (binders) of human NR3A ligand-binding domain. NR3A LBD differential scanning fluorimetry, Tm shift; 0% = protein alone, 100% = glycine-bound protein. Tm shift relative to glycine control, % at 25 µM. 340,000 tested, 2.5% active. AID 1259313;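 active means melting temperature shift of at least 10% of the positive control shift, at one fixed dose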
FAS TE block = inhibitors of human fatty acid synthase thioesterase domain | P49327 | recombinant FAS-TE, OMFH fluorogenic substrate, fluorescence endpoint | inhibition, % at 15 µM | 360,000 tested, 0.67% active;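 active means compounds whose normalised, plate-corrected inhibition of enzyme fluorescence in the single-dose primary screen is 50% or more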
Myeloid diff 2 = myeloid differentiation induction; ER-HoxA9 myeloid progenitors, lysozyme-GFP differentiation, flow cytometry; calls only at 10 µM; 360,000 tested, 1% active; AID 624256;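 active means normalized GFP-positive differentiation at or above the plate's own cutoff, the solvent-only control mean plus 3 SD; inconclusive means no clear call, values can overlap the other calls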;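 further: cells exposed to compound for four days before flow analysis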
rCAG bind conf = r(CAG) RNA repeat binding, confirmation; shares compounds with rCAG binder; TO-PRO-1 dye displacement fluorescence; inhibition, % at 3 µM; 4,300 tested, 70% active; AID 652065;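 active means inhibition above a per-plate cutoff, the mean inhibition of sample wells plus 3 SD, cut at about 35% in these data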;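 further: loss of TO-PRO-1 fluorescence as compound displaces dye from 1x1 AA loop RNA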
dCAG dye counter = disrupts DNA CAG TO-PRO-1 complex, flagging rCAG hits | shares compounds with rCAG binder | 4,300 tested, 94% active | AID 652068 | d(CAG) DNA oligo TO-PRO-1 dye displacement, fluorescence | inhibition, % at 3 µM;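 active means inhibition above its plate's cutoff, the mean test-well inhibition plus 3 SD, cut at about 4.8% in these data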;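 further: hits displace the dye from DNA and so lower well fluorescence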
DNA CAG DR = counter-screen for rCAG binders: inhibitors of DNA CAG TO-PRO-1 complex. IC50, µM. 250 tested, 20% active. AID 686960. shares compounds with rCAG binder. DNA CAG/GTC duplex TO-PRO-1 dye displacement fluorescence; in the data active means IC50 below about 10 µM
Numbers stand for hits; - = inactive; ? = inconclusive; . = not tested or not shown; + = active, no number. In the library only some 5.7% were active in any assay of this set; here they are far more common.

SMILES | MPTP inh | rCAG binder | GRIN3A LBD mod | FAS TE block | Myeloid diff 2 | rCAG bind conf | dCAG dye counter | others
Cn1c2ccccc2c2cc(/C=N/NC(=O)c3cc(O)ccc3O)ccc21 | - | 66.0 | 25.6 | - | - | 62.1 | 30.8
Cn1c(=O)c2c(-c3ccccc3)n(-c3cc(Cl)c([N+](=O)[O-])cc3O)cc2n(C)c1=O | - | 42.9 | . | - | - | 42.4 | 10.7
Cc1ccc(S(=O)(=O)Oc2cccc(/C=N/Nc3ccc(C(=O)O)cc3)c2)cc1 | - | 74 | - | - | - | 58 | 17
COC(=O)c1ccc(N2Cc3ccccc3/C2=N\C(=O)Nc2ccccc2)cc1 | - | - | - | - | - | . | .
O=C(O)c1ccc(N/N=C/c2ccc(-c3ccccc3)cc2)cc1 | - | 62 | - | - | - | 72 | 25
O=C(O)c1ccc(N/N=C/c2ccc(OC(=O)c3ccccc3Cl)cc2)cc1 | - | 81 | - | - | - | 68 | 28
CN(N=Cc1cccc2cccnc12)c1ccc([N+](=O)[O-])cc1[N+](=O)[O-] | - | - | - | - | - | . | .
COc1ccc(CCn2c(O)cc3nn(-c4nc5ccccc5s4)c(=O)c-3c2C)cc1 | - | 66.9 | - | - | - | 84.0 | 50.9
CCCCC(=O)NS(=O)(=O)c1ccc(N=NN2CCOCC2)cc1 | - | - | - | - | - | . | .
Cc1ccc(CN2CCCCC(NC(=O)c3cccc(F)c3)C2=O)cc1 (configuration not stated) | . | - | . | . | . | . | .
CCOc1ccc(S(=O)(=O)Nc2cc(NS(=O)(=O)c3ccc(OCC)cc3)cc(C(=O)O)c2)cc1 | - | 58 | - | - | - | 60 | 24
Cn1c2ccccc2c2cc(/C=N/NC(=O)c3cc(O)cc(O)c3)ccc21 | - | 43.5 | 27.6 | - | - | - | 18.4
CC(C)c1cc(C(=O)N/N=C/c2c[nH]c3ccccc23)n[nH]1 | - | - | - | - | - | . | .
Cc1noc(NS(=O)(=O)c2ccc(NC(=O)c3ccc(OC(C)C)cc3)cc2)c1C | - | 44 | - | - | - | - | -
CSc1nc(-c2ccccc2)nn1C(=O)c1ccccc1 | - | - | - | - | - | . | .
CC(=O)c1ccc(OCc2c(-c3ccccc3)nnn2CC(=O)NS(=O)(=O)c2ccccc2C)cc1 | - | 52.0 | . | - | - | 48.8 | 14.2
CC(C)NC(=O)c1ccc(COc2cccc3ccccc23)o1 | - | - | . | - | - | . | .
CCOC(=O)CSc1nc(-c2ccccc2)nc2c1oc1ccccc12 | - | - | - | - | - | . | .
CCCCC[C@@H]1C=C(C(=O)O)[C@H](c2ccc3c(c2)OCO3)N1S(=O)(=O)c1ccc(C)cc1 | - | 65 | - | - | - | 54 | 21
COC(=O)c1cccc(N(CC(=O)NC2CCCCC2)C(=O)CNC(=O)c2cccs2)c1 | - | - | - | - | - | . | .
COC(=O)C1=C(O)/C(=C\c2ccc(CNS(=O)(=O)c3ccc(Cl)cc3)o2)N=C1C | - | 37 | - | - | - | 42 | 15
CC(Oc1ccc(-c2ccccc2)cc1)C(=O)N/N=C/c1cccnc1 (configuration not stated) | - | - | - | - | - | . | .
COC[C@H]1CCCN1c1ccc2c(c1)O[C@@H]1CCN(C1)S2(=O)=O | . | - | . | . | . | . | .
O=C(Nc1cccc(S(=O)(=O)N2CCCC2)c1)c1ccco1 | - | - | - | - | - | . | .
CC(=O)c1ccc(NS(=O)(=O)c2cccc(C(=O)Nc3ccccc3C(=O)O)c2)cc1 | - | 49 | - | - | - | - | 6.4
SMILES | MPTP inh | rCAG binder | GRIN3A LBD mod | FAS TE block | Myeloid diff 2 | rCAG bind conf | dCAG dye counter | others
Cc1ccc2nc(-c3ccc(NS(C)(=O)=O)cc3)cc(-c3ccccc3)c2c1 | - | - | - | - | - | . | .
CCn1nc(C(=O)Nc2ccc(S(=O)(=O)Nc3nccs3)cc2)c2ccccc2c1=O | - | 42.3 | - | - | - | 56.2 | 17.9
COc1ccc(/C=C2/SC(=O)N(CCC(=O)Nc3ccc(S(=O)(=O)Nc4nccs4)cc3)C2=O)cc1 | - | 83.6 | - | - | - | 82.2 | 48.7
COc1ccc(-n2c(O)c(/C=N/Nc3nc(C)cc(C)n3)c3ccccc3c2=O)cc1OC | - | - | - | - | - | . | .
O=C(O)c1ccc(Nc2nc(-c3cc4ccccc4oc3=O)cs2)cc1O | - | 72 | - | - | - | 84 | 48
O=C1NC(=S)S/C1=C\C=C\c1ccc([N+](=O)[O-])o1 | - | 67 | - | - | ? | 70 | 36
Cc1ccc(C(=O)N/C(=C\c2ccc([N+](=O)[O-])cc2)C(=O)NCCc2ccccc2)cc1 | - | - | - | - | - | . | .
S=c1[nH]nc(COc2ccccc2)n1/N=C/c1ccccc1Br | - | 38 | - | - | - | 38 | 8.4
CC(=O)c1ccc(NC(=O)CSc2ccsc2[N+](=O)[O-])cc1 | - | 35.0 | 11.8 | - | - | - | 14.0
O=C(CCn1ccc2ccccc21)Nc1ccc(N2CCOCC2)cc1 | - | - | - | - | - | . | .
O=C1S/C(=C\C=C\c2ccco2)C(=O)N1c1ccccc1 | - | 41 | - | - | - | - | 12
CC(=O)Nc1cccc(/C(C)=N/Nc2ccc(S(=O)(=O)Nc3ccccc3C(=O)O)cc2[N+](=O)[O-])c1 | - | 85.3 | 14.4 | - | - | 94.1 | 80.4
CCC(=O)NC(c1ccco1)c1cc(Cl)c2ccccc2c1O (configuration not stated) | - | - | - | - | - | . | .
COc1ccc(S[C@]2(C(=O)N3CCN(C(C)=O)CC3)CC(=O)N[C@@H]2c2ccc(OC)cc2)cc1 | . | - | . | . | . | . | .
COc1ccc(NS(=O)(=O)c2cccc(C(=O)Nc3ccccc3C(=O)O)c2)cc1 | - | 66 | - | - | - | 52 | 20
CON(c1nc(Cl)nc(N(C)C)n1)S(=O)(=O)c1ccc(C)cc1 | - | - | - | - | - | . | .
Cc1ccc(-n2sc3cc(F)ccc3c2=O)c(C)c1 | - | - | . | - | - | . | .
O=C(NC1CCCc2ccccc21)c1ccccc1 (configuration not stated) | - | - | - | - | - | . | .
COc1ccc2c(c1)[C@H]1[C@H](CO2)[C@H](c2ccccc2)[C@]2(C)C(=O)Nc3cc(OC)c(OC)cc3C(=O)N12 | - | - | - | - | - | . | .
COc1cc(/C=N/Nc2ccc(Cl)c(C(=O)O)c2)ccc1OC(=O)c1cccs1 | - | 54 | - | - | - | 69 | 30
Cc1oc(-c2ccccc2F)nc1CS(=O)(=O)CC(=O)NC1CCCC1 | - | - | - | - | - | . | .
CCN1CCN(c2ncnc3c2nnn3Cc2ccccc2)CC1 | - | - | - | - | - | . | .
C[C@@H]1CCCCO[C@@H](CN(C)S(C)(=O)=O)[C@@H](C)CN([C@H](C)CO)C(=O)c2cc(N(C)C)ccc2O1 | - | - | . | - | - | . | .
